Data as given in PubChem BioAssay (NCATS).
Where “and” joins values, the source holds several entries; their conditions need not be identical. Identical values can stand only once. Inconclusive results are not listed. More than one record can exist for a structure, and the calls need not agree. Calls of active or inactive are those of the source. The call rests on the fitted dose curve; in most records, active means well fitted inhibition curve with a large enough effect; inconclusive means small, poorly fitted or top-dose-only effect; inactive means flat fitted curve, though single readings scatter.

Tests used:
CRL-7250 = normal cell line; test: Cytotoxic Profiling of Annotated Libraries Using Quantitative High-Throughput Screening (AID 1296008); conditions: Five cell lines viability, CellTiter-Glo ATP luminescence, 48-72 h; max response: active compounds read low
Summary of the method: (§1)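 Compounds were pin-transferred onto cells and incubated 48 or 72 hr at 37 degree Celsius, 95% humidity. CellTiter-Glo was added, plates sat 10 min at room temperature, then ATP-coupled luminescence was imaged as the viability read-out.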

HEK293 = test: as above; conditions: Five cell lines viability, CellTiter-Glo ATP luminescence, 48-72 h; max response: active compounds read low
Summary of the method: as §1

HaCat [1] = test: as above; conditions: Five cell lines viability, CellTiter-Glo ATP luminescence, 48-72 h; max response: active compounds read low
Summary of the method: as §1

KB-3-1 = test: as above; conditions: Five cell lines viability, CellTiter-Glo ATP luminescence, 48-72 h; max response: active compounds read low
Summary of the method: as §1

NIH3T3 [2] = test: as above; conditions: Five cell lines viability, CellTiter-Glo ATP luminescence, 48-72 h; max response: active compounds read low
Summary of the method: as §1

HACAT [3] = test: qHTS assay to identify novel small-molecules to repurpose for Merkel cell carcinoma treatment (AID 1296009); conditions: MCC and control cell lines, CellTiter-Glo viability, 72 h; series mostly up to 44.8 µM
Summary of the method: (§2)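 Cells exposed to NPC (8-point) and MIPE (11-point) compound dilutions for 72 hr at 37 degree celsius; viability read by CellTiter-Glo luminescence, normalized to no-cell and DMSO in-plate controls.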

MCC-13 = test: as above; conditions: MCC and control cell lines, CellTiter-Glo viability, 72 h; series mostly up to 46 µM
Summary of the method: as §2

MCC-26 = test: as above; conditions: MCC and control cell lines, CellTiter-Glo viability, 72 h; series mostly up to 46 µM
Summary of the method: as §2

MKL-1 = test: as above; conditions: MCC and control cell lines, CellTiter-Glo viability, 72 h; series mostly up to 46 µM
Summary of the method: as §2

MKL-2 = test: as above; conditions: MCC and control cell lines, CellTiter-Glo viability, 72 h; series mostly up to 46 µM
Summary of the method: as §2

HEK293T = test: as above; conditions: MCC and control cell lines, CellTiter-Glo viability, 72 h; at 44.8 µM (top of the series) unless noted
Summary of the method: as §2

NIH3T3 [4] = test: as above; conditions: MCC and control cell lines, CellTiter-Glo viability, 72 h; at 44.8 µM (top of the series) unless noted
Summary of the method: as §2
Further: nearly all actives have a fitted effect of over 60% in size.
On the % scale 0 is the no-effect control and ±100 the full control effect; potency means the concentration at half of the fitted maximal effect.

CC(O)C1C(=O)N2C(C(=O)O)=C(SC3CNC(C(=O)N(C)C)C3)C(C)C12 (stereo unspecified)
inactive: max response (CRL-7250) -9.97% and 0.421% | max response (HEK293) -5.51% and 0.11% | max response (HaCat [1]) 0.187% | outcome (HaCat [1]) | max response (KB-3-1) 5.3% | outcome (KB-3-1) | max response (NIH3T3 [2]) 0.991% and 3.69% | Potency (HACAT [3]) | Potency (MCC-13) | Potency (MCC-26) | Potency (MKL-1) | Potency (MKL-2)

C[C@]12CC[C@H](O)CC1=CCC1C2CC[C@]2(C)C(n3cnc4ccccc43)=CCC12 (stereo partly specified)
active: Potency (HEK293) 14.6 µM
inactive: max response (CRL-7250) -7.08% | max response (HEK293) -24.7% | max response (HaCat [1]) 2.2% | max response (KB-3-1) 0.714% | max response (NIH3T3 [2]) 3.78% and -16% | Potency (MCC-13) | Potency (MCC-26) | Potency (MKL-1)

COc1cccc(Nc2c(C(N)=O)cnc3c(C)cc(S(=O)(=O)c4cccc(C(=O)N(C)C)c4)cc23)c1
active: Potency (HEK293) 12.9 µM
inactive: max response (CRL-7250) -20.3% | outcome (CRL-7250) | max response (HaCat [1]) 2.69% | max response (KB-3-1) -2.62% and -18.7% | max response (NIH3T3 [2]) -0.878% | Potency (MCC-13) | Potency (MCC-26) | Potency (MKL-1) | Potency (MKL-2)

O=C(Nc1cc(C(F)(F)F)cc(C(F)(F)F)c1)c1cc(Cl)ccc1O
active: Potency (CRL-7250) 3.72 µM and 3.26 µM | Potency (HEK293) 590 nM and 1.16 µM | Potency (HaCat [1]) 2.64 µM and 2.91 µM | Potency (KB-3-1) 264 nM and 731 nM | Potency (NIH3T3 [2]) 3.32 µM and 5.8 µM

CC(=O)SC[C@@H](C)C(=O)N1CCC[C@H]1C(=O)N[C@@H](Cc1ccccc1)C(=O)O
inactive: max response (CRL-7250) 1.31% | outcome (HEK293) | max response (HaCat [1]) 1.63% | max response (KB-3-1) 2.35% | max response (NIH3T3 [2]) 0.0761% | outcome (HEK293T) | Potency (MCC-13) | Potency (MCC-26) | Potency (MKL-1) | Potency (MKL-2)

N#Cc1c(O)c2c(-c3ccc(-c4ccccc4O)cc3)csc2[nH]c1=O
inactive: max response (CRL-7250) -0.58% and 1.34% | max response (HEK293) 3.13% and -14.8% | outcome (HaCat [1]) | outcome (KB-3-1) | max response (NIH3T3 [2]) -1.37% | outcome (NIH3T3 [2]) | Potency (HACAT [3]) | Potency (MCC-13) | Potency (MCC-26) | Potency (MKL-1) | Potency (MKL-2) | outcome (NIH3T3 [4])

Cc1cn2cc(C(=O)N(C)CCO)cc(N[C@@H]3CCOc4cccc(C)c43)c2n1
inactive: max response (CRL-7250) -0.414% and 0.78% | max response (HEK293) -7.53% and -5.18% | outcome (HaCat [1]) | max response (KB-3-1) -1.9% | outcome (KB-3-1) | outcome (NIH3T3 [2]) | Potency (HACAT [3]) | Potency (MCC-13) | Potency (MKL-1) | Potency (MKL-2) | outcome (NIH3T3 [4])

COc1ccc(-c2cc3c(C)nc(N)nc3n(C3CCC(OCCO)CC3)c2=O)cn1 (stereo unspecified)
active: Potency (CRL-7250) 23.5 nM and 231 nM | Potency (HEK293) 66.2 nM and 411 nM | Potency (HaCat [1]) 52.6 nM and 2.31 µM | Potency (KB-3-1) 105 nM and 517 nM | Potency (NIH3T3 [2]) 1.3 µM | Potency (MCC-13) 1870 nM | Potency (MCC-26) 1320 nM | Potency (MKL-1) 4180 nM | Potency (MKL-2) 166 nM

CCc1c2c(nc3ccc(O)cc13)-c1cc3c(c(=O)n1C2)COC(=O)[C@]3(O)CC
active: Potency (CRL-7250) 651 nM and 2.64 µM | Potency (HEK293) 14.6 nM and 16.6 nM | Potency (HaCat [1]) 58 nM and 105 nM | Potency (KB-3-1) 291 nM and 235 nM | Potency (NIH3T3 [2]) 0.731 µM | Potency (MCC-13) 29.6 nM | Potency (MCC-26) 37.2 nM | Potency (MKL-1) 11.8 nM | Potency (MKL-2) 41.8 nM

CC(C)(C)c1cc(C(C)(C)C)c(NC(=O)c2c[nH]c3ccccc3c2=O)cc1O
inactive: outcome (CRL-7250) | outcome (HEK293) | outcome (HaCat [1]) | max response (KB-3-1) -1.43% | outcome (NIH3T3 [2]) | Potency (HACAT [3]) | outcome (HEK293T) | Potency (MCC-13) | Potency (MCC-26) | Potency (MKL-1) | Potency (MKL-2) | outcome (NIH3T3 [4])

O=C(C=Cc1c(C(=O)O)[nH]c2cc(Cl)cc(Cl)c12)Nc1ccccc1
inactive: outcome (CRL-7250) | outcome (HEK293) | max response (HaCat [1]) -0.315% | max response (KB-3-1) 3.7% | max response (NIH3T3 [2]) 1.73% | outcome (HEK293T) | Potency (MCC-13) | Potency (MKL-1) | Potency (MKL-2)

Nc1nc(-c2nn(Cc3ccccc3F)c3ncccc23)nc(N)c1N1CCOCC1
inactive: max response (CRL-7250) -1.46% | max response (HEK293) -2.05% | max response (HaCat [1]) -22.5% | max response (KB-3-1) 6.89% | max response (NIH3T3 [2]) -10.6% | Potency (MCC-13) | Potency (MCC-26) | Potency (MKL-1) | Potency (MKL-2)

C#Cc1cccc(Nc2ncnc3cc(OC)c(OCCCCCCC(=O)NO)cc23)c1
active: Potency (CRL-7250) 4.69 µM | Potency (HEK293) 1.05 µM and 4.61 µM | Potency (HaCat [1]) 2.64 µM and 6.51 µM | Potency (KB-3-1) 1.48 µM and 4.11 µM | Potency (NIH3T3 [2]) 13.2 µM | Potency (MCC-13) 16600 nM | Potency (MCC-26) 10500 nM | Potency (MKL-1) 935 nM | Potency (MKL-2) 105 nM

Cn1cc(-c2[nH]c3cc(NC(=O)[C@H](N)C4CCCCC4)cc4c3c2C=NNC4=O)cn1
active: Potency (CRL-7250) 1.87 µM and 2.59 µM | Potency (HEK293) 3.32 µM and 5.8 µM | Potency (KB-3-1) 5.9 µM and 4.11 µM | Potency (NIH3T3 [2]) 14.8 µM
inactive: max response (HaCat [1]) -8.38%

Cc1nc2cnc3ccc(C#Cc4cccnc4)cc3c2n1-c1ccc(C(C)(C)C#N)cc1
active: Potency (CRL-7250) 0.0469 µM | Potency (HEK293) 0.0743 µM | Potency (HaCat [1]) 1.18 µM | Potency (KB-3-1) 93.5 nM | Potency (NIH3T3 [2]) 0.148 µM
